Compounds without any hit were thinned out: in the full panel of roughly 83,000, 20% have a hit.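 Testing used 96-well plates and a 48-hour single-concentration exposure. Example: -40 means 40% of the starting cells died.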 Unmarked numbers belong to inactive results. Calls of active or inactive are those of the source. The calls were made as follows: active = growth percent below 10; inactive = the rest.

One experiment relates to HCC-2998 colon. Description: NCI-60 one-dose screen, 48 h (100 = growth as untreated, 0 = no growth, -100 = all killed). As to conditions: 10 µM unless noted.
With `Cc1cc(NCCCNc2ccnc3cc(Cl)ccc23)nc(N2CCN(C)CC2)n1`, the growth is 48.9%.

In the case of `CC(C)c1nc(N(C)S(C)(=O)=O)nc(-c2ccc(F)cc2)c1/C=C/[C@@H](O)C[C@@H](O)CC(=O)O`, the growth was 97.5%.

`Fc1ccc([C@@H]2CCNC[C@H]2COc2ccc3c(c2)OCO3)cc1`: the growth was -66.8% (active).

`CCC(C)CC(CC)NCCN1CCN(C(CC)CC(C)CC)C1=S` (stereo not given): the growth was -45.6% (active).

With `COc1cccc(-c2nnc(N)o2)c1`, the growth was 83.3%.

As to `Cc1ccsc1/C=C/C1=NCCCN1C`, the growth is 102%.

Turning to `Nc1c2ccccc2nc2ccccc12` (tested in a mixture with another compound), the growth was 28.7%.

On to `CCCCc1nc(Cl)c(CO)n1Cc1ccc(-c2ccccc2-c2nn[nH]n2)cc1`, for which the growth was 104%.

As for `CN(CCOc1ccc(CC2SC(=O)NC2=O)cc1)c1ccccn1` (stereo not given), the growth was 112%.

For `Nc1nc(N)c([N+](=O)[O-])c(=O)[nH]1`, the growth is 103%.

Regarding `CC(=O)O[C@H]1C(=O)[C@@]2(C)C([C@H](OC(=O)c3ccccc3)[C@]3(O)C[C@H](OC(=O)[C@H](O)[C@@H](NC(=O)c4ccccc4)c4ccccc4)C(C)=C1C3(C)C)[C@]1(OC(C)=O)CO[C@@H]1C[C@@H]2O` (stereo not given in full), the growth was -22.4% (active).

For `COC1CC2CCC(C)C(O)(O2)C(=O)C(=O)N2CCCCC2C(=O)OC(C(C)CC2CCC(O)C(OC)C2)CC(=O)C(C)C=C(C)C(O)C(OC)C(=O)C(C)CC(C)/C=C/C=C/C=C1C` (stereo not given), the growth is 50.4%.

With `COc1cc([C@@H]2c3cc4c(cc3C(O[C@@H]3O[C@@H]5CO[C@@H](c6cccs6)OC5[C@H](O)[C@H]3O)C3COC(=O)[C@@H]32)OCO4)cc(OC)c1O` (stereo not given in full), the growth is -76.4% (active).

With `O=c1cc(-c2cccnc2)oc2c1ccc1ccccc12`, the growth was 89.2%.

For `O=C(Nc1ccc(OCc2nnc(-c3ccccc3)o2)c(F)c1)Nc1ccc(Cl)c(C(F)(F)F)c1`, the growth was 14.4%.

Take `O=[N+]([O-])c1ccc(N/N=C\c2ccccc2[N+](=O)[O-])nc1`: the growth was 107%.

For the molecule `CO[C@H]1CC(O[C@@H]2/C(C)=C/C[C@@H]3C[C@@H](C[C@]4(CC[C@H](C)[C@@H](C5CCCCC5)O4)O3)OC(=O)[C@@H]3C=C(C)/C(=N/O)[C@H]4OC/C(=C\C=C\[C@@H]2C)[C@]43O)O[C@@H](C)C1O` (stereo not given in full), the growth was -78.1% (active).

Turning to `C=C1CC[C@@H]2[C@](C)(COC(C)=O)[C@H](OC(C)=O)CC[C@@]2(C)[C@@H]1CC(Nc1ccc(S(=O)(=O)Nc2cc(C)on2)cc1)C1=CCOC1=O` (stereo not given in full), the growth is 68.3%.

In the next experiment the test system is KM12 colon. Described as above. As to conditions: 10 µM unless noted.
Take `Cc1cc(NCCCNc2ccnc3cc(Cl)ccc23)nc(N2CCN(C)CC2)n1`: the growth was 52.6%.

On to `CCCc1cc(=O)n2c(C(=O)Nc3ccccc3OC)c(C(=O)Nc3ccc(F)cc3)sc2n1`, for which the growth was 76.6% [30 µM].

As to `N#Cc1cccc(/C=C(/C(=O)c2ccccc2)c2ccccc2)c1`, the growth was 22.3%.

In the case of `CCC1(c2ccccc2)Oc2ccccc2-n2c(C#N)c3ccccc3c2C1=O` (stereo not given), the growth is 102%.

On to `C/C(=N/N=C(N)N)c1ccc(N)cc1`, for which the growth was 96%.

In the case of `CC(C)c1nc(N(C)S(C)(=O)=O)nc(-c2ccc(F)cc2)c1/C=C/[C@@H](O)C[C@@H](O)CC(=O)O`, the growth is 95.8%.

Turning to `COc1ccc(/C=C(\C#N)c2ccccc2)cc1`, the growth was 49.2%.

As to `Fc1ccc([C@@H]2CCNC[C@H]2COc2ccc3c(c2)OCO3)cc1`, the growth is 76.4%.

As to `COc1cc(/C=C/C(=O)c2c(-c3ccc(F)cc3)nc3sc(C)nn23)cc(OC)c1OC`, the growth was 21.8%.

With `CCC(C)CC(CC)NCCN1CCN(C(CC)CC(C)CC)C1=S` (stereo not given), the growth is 24.4%.

On to `COc1cccc(-c2nnc(N)o2)c1`, for which the growth is 106%.

For `CCCCSc1cc(C)nc(N)n1`, the growth was 98.8%.

With `Cc1ccsc1/C=C/C1=NCCCN1C`, the growth was 114%.

As for `Nc1c2ccccc2nc2ccccc12` (tested in a mixture with another compound), the growth is 23%.

`COc1cc(/C=C/C(=O)c2c(-c3ccc(Cl)cc3)nc3sc(C)nn23)cc(OC)c1OC`: the growth was 73.6%.

Consider `CCCCc1nc(Cl)c(CO)n1Cc1ccc(-c2ccccc2-c2nn[nH]n2)cc1`, for which the growth was 103%.

With `CN(CCOc1ccc(CC2SC(=O)NC2=O)cc1)c1ccccn1` (stereo not given), the growth was 96.3%.

As for `N#Cc1c2ccccc2c2n1-c1ccccc1OC(c1ccccc1)C2=O` (stereo not given), the growth was 16%.

Consider `Nc1nc(N)c([N+](=O)[O-])c(=O)[nH]1`, for which the growth is 111%.

Turning to `Cc1c(C(N)=O)sc2ncn(Cc3ccccc3)c(=O)c12`, the growth is 110%.

In the case of `CC(=O)O[C@H]1C(=O)[C@@]2(C)C([C@H](OC(=O)c3ccccc3)[C@]3(O)C[C@H](OC(=O)[C@H](O)[C@@H](NC(=O)c4ccccc4)c4ccccc4)C(C)=C1C3(C)C)[C@]1(OC(C)=O)CO[C@@H]1C[C@@H]2O` (stereo not given in full), the growth is 9.05% (active).

For the molecule `CC1(C)OC(=O)C(=Cc2ccccc2Br)C(=O)O1`, the growth was 108%.

Regarding `COC1CC2CCC(C)C(O)(O2)C(=O)C(=O)N2CCCCC2C(=O)OC(C(C)CC2CCC(O)C(OC)C2)CC(=O)C(C)C=C(C)C(O)C(OC)C(=O)C(C)CC(C)/C=C/C=C/C=C1C` (stereo not given), the growth is 69.8%.

For `COc1cc([C@@H]2c3cc4c(cc3C(O[C@@H]3O[C@@H]5CO[C@@H](c6cccs6)OC5[C@H](O)[C@H]3O)C3COC(=O)[C@@H]32)OCO4)cc(OC)c1O` (stereo not given in full), the growth was -45.9% (active).

With `Cn1c(=O)c2nc(SCc3ccccc3)n(C)c2n(C)c1=O`, the growth was 104%.

As for `O=c1cc(-c2cccnc2)oc2c1ccc1ccccc12`, the growth is 95.8%.

As for `C/C(=N\N1CC(=O)NC1=O)c1ccc([N+](=O)[O-])o1`, the growth is 96.3%.

As for `NC(N)=N/N=C(/c1ccccc1)c1ccc(Cl)cc1`, the growth is 28.3%.

Consider `N#Cc1ccc(NC(=O)Nc2ccc(Oc3ccc(NC(=O)Nc4ccc(C#N)cc4)cc3)cc2)cc1`, for which the growth is 9.37% (active).

As to `Cc1c(NCc2nnc3n(Cc4ccccc4)c(=O)c4c5c(sc4n23)CCCC5)c(=O)n(-c2ccccc2)n1C`, the growth is 98.8%.

As to `O=C(Nc1ccc(OCc2nnc(-c3ccccc3)o2)c(F)c1)Nc1ccc(Cl)c(C(F)(F)F)c1`, the growth was 1.65% (active).

Turning to `Cc1cc(N2CCOCC2)nc(N2CCOCC2)n1`, the growth is 107%.

In the case of `COc1cc2c(C#N)n3c(c2cc1OC)C(=O)C(c1ccccc1)Oc1ccccc1-3` (stereo not given), the growth was 23.4%.

For the molecule `O=[N+]([O-])c1ccc(N/N=C\c2ccccc2[N+](=O)[O-])nc1`, the growth is 104%.

On to `CO[C@H]1CC(O[C@@H]2/C(C)=C/C[C@@H]3C[C@@H](C[C@]4(CC[C@H](C)[C@@H](C5CCCCC5)O4)O3)OC(=O)[C@@H]3C=C(C)/C(=N/O)[C@H]4OC/C(=C\C=C\[C@@H]2C)[C@]43O)O[C@@H](C)C1O` (stereo not given in full), for which the growth is -88.8% (active).

Turning to `COc1ccc(OC)c(NC(=O)c2cc3oc4ccccc4c3cc2O)c1`, the growth was 99.5%.

For `C=C1CC[C@@H]2[C@](C)(COC(C)=O)[C@H](OC(C)=O)CC[C@@]2(C)[C@@H]1CC(Nc1ccc(S(=O)(=O)Nc2cc(C)on2)cc1)C1=CCOC1=O` (stereo not given in full), the growth was 30.5%.

For the origin of these results see PubChem BioAssay (NCI).
